The source of these data is PubChem BioAssay (NCI).

Holding throughout (experiment): NCI-60 one-dose screen, 48 h (100 = growth as untreated, 0 = no growth, -100 = all killed)
Holding throughout (details): 10 µM unless noted

For experiment [1], the system named is DU-145 prostate.
Experiment [2] concerns K-562 leukemia.
For experiment [3], the system named is MALME-3M melanoma.
For experiment [4], the system named is MDA-MB-231 breast.
Experiment [5] concerns RXF 393 renal.
The test system of experiment [6] is SF-268 CNS.
The subject of experiment [7] is SF-295 CNS.
Experiment [8] has as its system SF-539 CNS.
Experiment [9] concerns UACC-257 melanoma.
For experiment [10], the system named is M14 melanoma.

The panel holds about 83,000 compounds, 20% with a hit somewhere; the sample as a whole holds those more often.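 Step 1: grow cells in 96-well plates. Step 2: add test compound at a single concentration. Step 3: incubate 48 h. Step 4: record percent growth.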 Unmarked numbers belong to inactive results. Active and inactive are the calls of the source. The calls were made as follows: active = growth percent below 10; inactive = the rest.

Take `COc1sc(/C=N/NC(=O)c2[nH]c3ccc(Br)cc3c2-c2ccccc2)cc1Br`: the growth in experiment [1] is -8.01% (active); in experiment [2], 7.79% (active); in experiment [3] it was 48%; in experiment [4], -13.3% (active); in experiment [5], -0.818% (active); in experiment [6], 3.22% (active). For the same molecule, the growth in [7] is -15% (active); in experiment [8], -64.1% (active); in experiment [9] it was 52.7%; in experiment [10] it was 10.7%.
Consider `COc1ccc2ccccc2c1/C=C1\SC(=Nc2ccc(O)cc2)NC1=O`, for which the growth is 35.2% in experiment [1]; 7.49% (active) in [2]; 30.1% in [3]; 15.1% in [4]; -1.11% (active) in experiment [5]; 37.9% in experiment [6]. For the same molecule, the growth was 10.7% in experiment [7], -21.7% (active) in experiment [8], 37.8% in experiment [9] and 6.7% (active) in [10].
On to `C[C@H]1[C@@H](CC(=O)N[C@@H](Cc2coc3ccccc23)B(O)O)O[C@@H]2OC3(C)CC[C@H]4[C@H](C)CC[C@@H]1[C@@]24O3`, for which the growth in experiment [1] is 45%; in [2] it was 14.8%; in [3], -41.6% (active); in [4], -68.3% (active); in experiment [5], -59% (active); in experiment [6], 17.5%. Moreover, the growth is -65.7% (active) in experiment [7], -91.6% (active) in experiment [8], -45.3% (active) in experiment [9] and -33.7% (active) in [10].
Take `O=C1CC(c2ccc(I)cc2)OC2C=Cc3ccccc3C12` (stereo not given): the growth is 106% in experiment [1]; 102% in [2]; 94.3% in experiment [3]; 97.6% in experiment [4]; 107% in experiment [5]; 114% in experiment [6]. In addition, the growth in [7] is 99.9%; in [8], 106%; in [9] it was 113%; in experiment [10], 108%.
As for `O=C(CSc1nnc(-c2ccc(-c3nc4ccccc4[nH]3)cc2)o1)Nc1ccc(Br)cc1`, the growth is 13.8% in experiment [1]; 11% in experiment [2]; 31.9% in [3]; -29.1% (active) in [4]; -62% (active) in experiment [5]; 48.7% in experiment [6]. In addition, the growth in [7] was 53.8%; in experiment [8] it was -89.8% (active); in [9], 61.9%; in experiment [10], -0.614% (active).
Turning to `O=C(Nc1nc2ccc([N+](=O)[O-])cc2s1)Nc1ccc(Cl)cc1Cl`, the growth in [1] was 64.1%; in experiment [2], 24.6%; in experiment [3], 52.4%; in experiment [4], 1.5% (active); in [5], 20%; in experiment [6] it was 66.1%. Also, the growth was 17.2% in experiment [7], 11.7% in [8], 60.3% in experiment [9] and 77.9% in [10].
Turning to `Cn1ncc2c(N)nc(Oc3ccccc3-c3ccccc3)nc21`, the growth in experiment [1] is 73.1%; in experiment [2] it was 6.56% (active); in experiment [3] it was 25.7%; in [4], 43%; in experiment [5], 25%; in experiment [6] it was 55.6%. The growth in [7] is 27.2%; in experiment [8], 25.9%; in experiment [9], 63.5%; in experiment [10], 13.6%.
For the molecule `CCN1C(=O)N(CC)C2NNC(Sc3c(C(=O)O)c4ccccc4n(CC(C)C)c3=O)=NC21` (stereo not given), the growth in experiment [1] was 20%; in experiment [2] it was 5.86% (active); in [3], 48.1%; in [4], 15.9%; in experiment [5] it was 81.8%; in [6], 55.7%. The growth was -14.8% (active) in [7], -29% (active) in experiment [8], 50.3% in experiment [9] and 22.4% in experiment [10].
For the molecule `CN1C(=O)/C(=C/c2ccco2)S/C1=N/c1nccs1`, the growth in experiment [1] is 107%; in experiment [2] it was 101%; in experiment [3] it was 118%; in experiment [4] it was 109%; in [5], 111%; in experiment [6], 107%. The growth is 102% in experiment [7], 103% in experiment [8], 117% in experiment [9] and 117% in experiment [10].
Regarding `Cc1ccc(C(=O)Nc2cc(-c3ccncc3)cc(C(F)(F)F)c2)cc1C#Cc1cnc2cccnn12`, the growth in [1] is 68.9%; in experiment [2], 2.38% (active); in experiment [3], -11.8% (active); in experiment [4], 23.7%; in experiment [5], 28.8%; in experiment [6], 79.4%. The growth is 46.3% in experiment [7], 32.3% in experiment [8], 40.9% in experiment [9] and 8.59% (active) in [10].
As to `C#CCCCNCCNc1ccnc2cc(Cl)ccc12`, the growth is 74.5% in experiment [1]; 19.9% in experiment [2]; 88.8% in [3]; 66.3% in [4]; 36.2% in [5]; 87.7% in experiment [6]. The growth was 48.2% in [7], -13.9% (active) in [8], 0.503% (active) in experiment [9] and 61.3% in [10].
In the case of `O=C(c1ccc(Cl)cc1)C1[C@H](c2ccccc2Cl)[C@@H](c2ccccc2)NC12C(=O)Nc1ccccc12` (stereo not given in full), the growth in [1] is -12.8% (active); in experiment [2] it was -36.6% (active); in experiment [3] it was -34.8% (active); in experiment [4], -64.8% (active); in [5], -80.8% (active); in experiment [6] it was 2.93% (active). For the same molecule, the growth is -72.3% (active) in [7], -89.7% (active) in experiment [8], 1.79% (active) in experiment [9] and -75.7% (active) in experiment [10].
Turning to `N#Cc1c(NC(=O)N2CCOCC2)n(-c2ccc(OC(F)(F)F)cc2)c2cc(F)ccc12`, the growth in experiment [1] is 100%; in experiment [2], 8.91% (active); in experiment [3], 94.5%; in [4] it was 73.7%; in experiment [5], 95.2%; in experiment [6], 114%. The growth in experiment [7] was 87.7%; in experiment [8], 87.7%; in [9], 102%; in experiment [10] it was 96.7%.
Turning to `S=C(Nc1ccccc1)Nc1ccc(OCc2nc3ccc(Cl)cc3[nH]2)cc1`, the growth was 96.4% in experiment [1]; 30.9% in [2]; 92.4% in experiment [3]; 80% in [4]; 85.1% in experiment [5]; 92.1% in experiment [6]. The growth is 93.7% in experiment [7], 88.8% in [8], 105% in [9] and 85% in [10].
